The source of these data is PubChem BioAssay (NCATS).

Where “and” joins values, the source holds several entries; their conditions need not be identical. Equal entries are not always repeated. Inconclusive results are not listed. Calls of active or inactive are those of the source. Unless noted, the call rests on the fitted dose curve; in most records, active means well fitted curve in the direction sought with a large enough effect; inconclusive means small, poorly fitted or top-dose-only effect, or another doubt; inactive means no such curve, though single readings can be large; an effect the other way counts as inactive or inconclusive.

A short description of test [1]: qHTS Assay for Identifying Gametocytocidal Compounds (AID 743244).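 Further: on the % scale 0 is the no-effect control and ±100 the full control effect; actives lower the fluorescent signal which means gametocytes are killed.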 The following applies: P. falciparum 3D7 stage III-V gametocytes, alamarBlue, 72 h; max response: stronger effect = lower value. Put shortly:
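A resazurin-based viability read-out was applied to mature P. falciparum gametocytes: 72 h compound treatment, then 24 h dye incubation, with falling fluorescence signalling gametocytocidal effect.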
On the technique in general: qHTS replaces the single test concentration by a dilution series.

A short description of test [2]: qHTS profiling of the MIPE4 collection as inhibitors of Plasmodium falciparum (3D7) proliferation (AID 743344; call rule not given here;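 further: scaled between DMSO vehicle wells and 0.29 µM artemisinin as full inhibition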). The following applies: P. falciparum 3D7 in erythrocytes, SYBR Green DNA fluorescence, 72 h; at 28.5 µM (top of the series) unless noted. Put shortly:
(§1)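 Parasite DNA was quantified by SYBR Green I fluorescence (ex 485, em 535 nm) after overnight lysis in saponin/Triton buffer at room temperature. Cultures at 0.3% parasitemia and 2.5% hematocrit were first exposed to compound for 72 h at 37 C; signals were normalised to artemisinin (0.29 uM) and vehicle wells.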

Test [3] can be described thus: qHTS profiling of the MIPE4 collection as inhibitors of Plasmodium falciparum (DD2) proliferation (AID 743345; call rule not given here). The following applies: P. falciparum Dd2 in erythrocytes, SYBR Green DNA, 72 h; at 28.5 µM (top of the series) unless noted. A digest of the protocol: as §1
A short description of test [4]: qHTS profiling of the MIPE4 collection as inhibitors of Plasmodium falciparum (DD2) proliferation (Rep 2) (AID 743346; call rule not given here). The following applies: P. falciparum Dd2 in erythrocytes, SYBR Green DNA, 72 h; at 28.5 µM (top of the series) unless noted. A digest of the protocol: as §1
A short description of test [5]: qHTS profiling of the MIPE4 collection as inhibitors of Plasmodium falciparum (HB3) proliferation (AID 743347; call rule not given here;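 further: plate controls were DMSO vehicle wells for no effect and artemisinin wells for full effect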). The conditions noted are these: P. falciparum HB3 in erythrocytes, SYBR Green DNA, 72 h; at 28.5 µM (top of the series) unless noted. Put shortly: as §1
Test [6] in a line: qHTS assay for measurement of the activity of small molecule inhibitors on Zika virus induced Caspase-3 activity in human iPSC derived neural progenitor cells (hNPCs) (AID 1224857). Further: % of control where 0% means no effect; nearly all actives have a fitted effect of over 65% in size. A digest of the protocol: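 Quantitative HTS format: human iPSC neural progenitors, 1 h compound pretreatment, ZIKV 2 FFU/cell for 6 h at 37 C. Percent inhibition derived from luminescent caspase-3/7 signal between uninfected and infected controls.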

Test [7] can be described thus: qHTS assay to identify small molecule inhibitors of chordoma cells - UCH-1 (AID 1259355). Further: on the % scale 0 is the no-effect control and ±100 the full control effect; nearly all actives have a fitted effect of over 55% in size. A digest of the protocol: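 A 48hr growth-inhibition format: each drug tested at 15 concentrations together with added auranofin, camptothecin, doxorubicin, rubitecan and topotecan, with cell viability quantified as CellTiter-Glo luminescence.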
Test [8] can be described thus: qHTS assay to identify small molecule inhibitors of chordoma cells - UCH-2 (AID 1259356). Further: on the % scale 0 is the no-effect control and ±100 the full control effect.
A short description of test [9]: qHTS assay for cell viability of HEK293 cells (AID 743288). Further: on the % scale 0 is the no-effect control and ±100 the full control effect; nearly all actives have a fitted effect of over 50% in size. The conditions noted are these: ATP luminescence (CellTiter-Glo), 18 h, stronger effect = lower value. A digest of the protocol:
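Quantitative high-throughput screen: compounds were pinned onto parental HEK293 cells (2,000 per well) after a minimum 5 h settling at 37 C, incubated 18 h at 37 C, and intracellular ATP measured by luciferase luminescence.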

A short description of test [10]: qHTS assay for cell viability of the p53RE-bla HCT-116 cell line (AID 743292). Further: on the % scale 0 is the no-effect control and ±100 the full control effect; nearly all actives have a fitted effect of over 55% in size. A digest of the protocol:
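Readout: CellTiter-Glo luminescence after 30 min RT. Treatment: compounds in DMSO, 16 h, 37 C. Cells: CellSensor p53RE-bla HCT-116, 4,000/well, preincubated 5 h.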

Test [11] addresses T1, Hexokinase-4 (Homo sapiens) + Glucokinase regulatory protein (Homo sapiens) (UniProt P35557+Q14397). In words: qHTS assay for inhibitors of recombinant human GCK-GKRP interaction: ADP-Glo assay (AID 743206).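 Further: plate controls were DMSO plus enzyme for no effect and no enzyme for full effect.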 Put shortly:
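Pin-transferred compounds meet a 15 nM GST-GCK/15 nM FLAG-GKRP/2 uM S6P mix (dispense concentrations). ATP is then added to 0.4 mM final with 5 mM glucose, and the reaction runs 60 min at room temperature. ADP is quantified luminescently.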

Test [12] concerns the target T1, Hexokinase-4 (Homo sapiens) + Glucokinase regulatory protein (Homo sapiens). In words: qHTS assay for inhibitors of recombinant human GCK-GKRP interaction: HTRF assay (AID 743207).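 Further: 0% = DMSO with GCK present and -100% = DMSO wells lacking GCK.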 A digest of the protocol: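 Steps: dispense GCK–GKRP complex (5 nM each, GST- and FLAG-tagged) with 2 uM S6P; pin in compounds; add XL665/Eu-cryptate-labelled antibodies; incubate 60 min at room temperature; read time-resolved FRET at 665 and 615 nm.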

T1 sequence (P35557 whole entry, looked up): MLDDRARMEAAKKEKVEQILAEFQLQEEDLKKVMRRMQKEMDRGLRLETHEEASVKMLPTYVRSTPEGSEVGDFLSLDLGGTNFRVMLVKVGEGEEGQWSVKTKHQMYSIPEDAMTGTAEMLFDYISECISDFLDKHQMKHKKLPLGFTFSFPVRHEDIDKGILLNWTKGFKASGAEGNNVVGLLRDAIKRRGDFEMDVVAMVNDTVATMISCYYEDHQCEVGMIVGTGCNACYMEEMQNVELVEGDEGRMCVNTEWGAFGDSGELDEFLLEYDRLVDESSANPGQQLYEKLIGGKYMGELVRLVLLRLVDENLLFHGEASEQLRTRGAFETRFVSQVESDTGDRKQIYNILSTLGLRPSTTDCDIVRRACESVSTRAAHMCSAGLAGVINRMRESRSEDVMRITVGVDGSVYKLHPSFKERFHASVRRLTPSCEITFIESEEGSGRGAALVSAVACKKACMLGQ
T1 sequence (Q14397 whole entry, looked up): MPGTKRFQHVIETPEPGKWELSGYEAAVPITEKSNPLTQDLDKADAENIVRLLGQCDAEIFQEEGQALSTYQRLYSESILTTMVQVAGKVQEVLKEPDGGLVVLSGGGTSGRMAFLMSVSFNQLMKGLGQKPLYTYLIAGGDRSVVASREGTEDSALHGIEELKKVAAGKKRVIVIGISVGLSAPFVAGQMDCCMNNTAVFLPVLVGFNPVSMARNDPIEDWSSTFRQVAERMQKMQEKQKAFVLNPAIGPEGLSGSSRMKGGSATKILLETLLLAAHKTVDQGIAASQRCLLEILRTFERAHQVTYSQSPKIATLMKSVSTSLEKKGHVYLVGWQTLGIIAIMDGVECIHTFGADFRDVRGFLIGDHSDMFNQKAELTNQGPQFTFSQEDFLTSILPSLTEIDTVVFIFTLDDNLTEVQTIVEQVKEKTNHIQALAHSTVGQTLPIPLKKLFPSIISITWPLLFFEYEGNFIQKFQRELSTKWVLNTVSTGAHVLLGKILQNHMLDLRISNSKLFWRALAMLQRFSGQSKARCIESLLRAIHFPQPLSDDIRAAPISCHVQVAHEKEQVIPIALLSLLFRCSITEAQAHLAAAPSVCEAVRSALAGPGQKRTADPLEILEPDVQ

As to `CC1=C(C(=O)OC(C)C)C(c2cccc([N+](=O)[O-])c2)C(C(=O)OC2CN(C(c3ccccc3)c3ccccc3)C2)=C(N)N1` (centres undefined), the max response in test [1] is 7.23% (inactive). Besides, the parasite growth, % of DMSO control in test [2] came to 6.8%. The parasite growth remaining, % of DMSO control (lower = more inhibition) in [3] stood at 7.73%. In test [4], this compound showed a parasite growth, % of control (lower = inhibition) of 24.4%. Besides, the growth, % of control in test [5] is 9.79%. Besides, in test [6], the result was inactive. Moreover, the Potency result in test [7] and in test [8] was “inactive” throughout.

As to `NCCc1ccn[nH]1`, the max response in [1] was 5.14% (inactive). Besides, the result in test [6] was inactive. For the same compound, the Potency result in test [7] and in test [8] was “inactive” throughout.

On to `Cc1cc(=O)n(-c2ccccc2)n1C`, for which the results for the max response in test [1] and in [9] were 18.5% (inactive) and -2.36% (inactive), respectively. The call in test [10] and in test [6] was inactive. Besides, the Potency result in test [8] was “inactive”.

`COC(=O)CCc1ccc(OCC(O)CNC(C)C)cc1` (centres undefined): the max response in test [1] was 1.13% (inactive). Also, the outcome in test [6] was inactive.

For `CCOC(=O)COc1ccc2c(C)c(CCN(CC)CC)c(=O)oc2c1Cl`, the max response in [1] was -0.591% (inactive). The outcome in [6] was inactive.

Take `c1ccc(OCc2ccc(CCCN3CCOCC3)cc2)cc1`: the max response in test [1] was -2.94% (inactive). In addition, in test [6], the outcome was inactive. Also, the Potency entry in test [8] was “inactive”.

Consider `COc1cc(C(=S)N2CCOCC2)cc(OC)c1OC`, for which, in test [1], the max response is 7.8% (inactive). Further, the call in test [6] was inactive. For the same compound, the Potency result in [8] is “inactive”.

`CN(C)/N=N/c1nc[nH]c1C(N)=O`: the max response in test [1] is 5.22% (inactive); in test [9], 4.22% (inactive). Besides, the result in test [10] and in test [6] was inactive. Moreover, the Potency result in test [8] was “inactive”.

For the compound `C[C@@H](CN(C)C)CN1c2ccccc2Sc2ccccc21`, the call in [6] was inactive. For the same compound, the Potency result in test [8] was “inactive”.

For the compound `COc1ccc(CN2CCN(C(c3ccc(F)cc3)c3ccc(F)cc3)CC2)c(OC)c1OC`, in test [1], the max response is 1.04% (inactive). This compound also showed a parasite growth, % of DMSO control in test [2] of 4.59%. Also, the parasite growth remaining, % of DMSO control (lower = more inhibition) in [3] came out at 8.3%. Besides, in test [4], the parasite growth, % of control (lower = inhibition) is 26.6%. The growth, % of control in test [5] is 6.18%. Also, in test [6], the compound was classed as inactive. The Potency entry in test [8] was “inactive”.

As for `O=C1OC(c2ccc(O)cc2)(c2ccc(O)cc2)c2ccccc21`, the max response in test [1] is 7.07% (inactive); in test [9], -1.91% (inactive) and -6.06% (inactive). Also, the result in test [10] and in test [6] was inactive. In addition, the Potency result in test [8] is “inactive”.

For `Nc1nc2ncc(CNc3ccc(C(=O)N[C@@H](CCC(=O)O)C(=O)O)cc3)nc2c(=O)[nH]1`, in [1], the max response is 17.9% (inactive). For the same compound, the call in [6] was inactive. The Potency entry in test [7] and in test [8] was “inactive” in each case.

Regarding `CCCC1O[C@@H]2C[C@H]3[C@@H]4CCC5=CC(=O)C=C[C@]5(C)[C@H]4[C@@H](O)C[C@]3(C)[C@]2(C(=O)CO)O1` (some centres undefined), the result in test [11], in test [12] and in [6] was inactive. The max response in test [1] was -5.95% (inactive) and 18.2% (inactive). Moreover, the Potency result in test [8] is “inactive”.

With `O=C(Nc1ccc(Cl)c(Cl)c1)C1CC1`, in test [1], the max response was 14% (inactive). The compound was called inactive in test [6]. Moreover, the Potency entry in [8] was “inactive”.

Consider `C[C@H](CCC(=O)O)[C@H]1CC[C@H]2[C@@H]3C(=O)C[C@@H]4CC(=O)CC[C@]4(C)[C@H]3CC(=O)[C@]12C`, for which the max response in [1] is 6.84% (inactive). For the same compound, the compound was classed as inactive in test [6]. In addition, the Potency result in test [8] was “inactive”.

Turning to `O=c1[nH]c(=O)n([C@H]2C[C@H](O)[C@@H](CO)O2)cc1C(F)(F)F`, the max response in [1] was 15% (inactive). The outcome in test [6] was inactive. Also, the Potency result in test [7] and in test [8] was “inactive” each time.

Regarding `C[C@]12CCC(=O)C=C1CC[C@H]1[C@@H]3CC[C@](O)(C(=O)CO)[C@@]3(C)C[C@H](O)[C@@]12F`, in test [1], the max response was 15.9% (inactive) and -1.69% (inactive). Besides, the result in [6] was inactive. In [8], the Potency entry was “inactive”.

Consider `CC(C)(Oc1ccc(Cl)cc1)C(=O)O`, for which the max response in [1] is 6.9% (inactive); in test [9], -4.41% (inactive). Moreover, the call in test [10] and in [6] was inactive. Moreover, the Potency entry in [7] and in test [8] was “inactive” throughout.

For `CC1=C(C(=O)O)N2C(=O)[C@@H](NC(=O)[C@H](N)c3ccc(O)cc3)[C@H]2SC1`, in test [1], the max response is 17.2% (inactive). Besides, in [6], the call was inactive. For the same compound, the Potency entry in test [8] is “inactive”.

As to `NC(CO)(CO)CO`, the max response in test [1] is 0.227% (inactive). Moreover, the result in test [6] was inactive. Further, the Potency entry in test [7] and in test [8] was “inactive” each time.

In the case of `CN1[C@@H]2CC[C@H]1CC(OC(=O)c1c[nH]c3ccccc13)C2` (some centres undefined), in test [1], the max response is 7.82% (inactive). In addition, the result in [6] was inactive. In [8], the Potency entry is “inactive”.

For the compound `C=CCc1ccc(O)c(OC)c1`, the max response in [1] is 4.9% (inactive); in test [9] it was -4.89% (inactive) and -5.68% (inactive). Further, the compound was classed as inactive in test [10] and in test [6]. Moreover, the Potency entry in test [8] was “inactive”.
